We go through 47 compounds from PubChem BioAssay AID504465 (National Center for Advancing Translational Sciences (NCATS), 2011).

Each structure is given as a SMILES string. The campaign covered roughly 2,100 compounds. About 210 (10%) were called active. Not shown: some 53% with an inconclusive outcome. Some of the results follow. Unmarked numbers belong to inactive results. Calls follow the shape of the dose curve; as a rule, active = well fitted inhibition curve with a large enough effect; inconclusive = small, poorly fitted or top-dose-only effect, or effect the other way; inactive = no such curve, though single readings can be large or run the other way.
Potency is read from the fitted curve at half-maximal effect.

The nature of this assay: IN Cell qHTS Assay for Inhibitors of the mTORC1 Signaling Pathway in MEF (Tsc2-/-, p53-/-) Cells: Sytravon. Also: nearly all actives have a fitted effect of over 60% in size.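 As to activity, negative = inhibition: plate controls were DMSO wells for no effect and 7.5 nM rapamycin full pathway inhibition for full effect.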 Conditions: phospho-rpS6 immunofluorescence, 24 h; series mostly up to 38.3 µM; activity, negative = inhibition: at the top concentration. The gist of the method: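 Tsc2-/-, p53-/- MEFs (empty-vector) treated with compound 24 h at 37 degree Celsius, then fixed and stained for phospho-rpS6 Ser235/236 (Alexa-488) plus Hoechst. Reported as % positive cells, thresholds set against 7.5 nM rapamycin and DMSO wells.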
Take `COc1ccc(-c2ccc(CCC(=O)O)n2-c2cc(Cl)ccc2O)cc1`: the “activity, negative = inhibition” value is -13.7%. Regarding `O=C(Cn1cc(SCc2cccc(C(F)(F)F)c2)c2ccccc21)N1CCCCCC1`, the “activity, negative = inhibition” value was -22.9%. On the same count and under the same terms, as for `COc1ccc(CCNC(=O)CCn2c(=O)c3ccccc3n(Cc3ccccc3C)c2=O)cc1OC`, the figure is 11.2%. In the case of `Cc1ccc(C)c(NC(=O)c2nc(S(=O)(=O)Cc3ccc(F)cc3)ncc2Cl)c1`, the Potency was 3.29 µM (active). With `Cc1cccc(NC(=O)c2nc(S(C)(=O)=O)ncc2Cl)c1`, the Potency is 2.61 µM (active). With `Cc1ccc(-c2noc(-c3ccccc3NC(=O)C3CC(=O)N(c4cccc(C)c4)C3)n2)cc1` (configuration not stated), the “activity, negative = inhibition” value was 3.66%. For the compound `CC(C)CN(CC(C)C)S(=O)(=O)c1ccc(C(=O)Nc2sc3c(c2C(N)=O)CCN(C(C)C)C3)cc1`, the “activity, negative = inhibition” value was 6.25%. As to `CC(=O)Nc1ccc(NC(=O)c2nc(S(=O)(=O)Cc3ccc(F)cc3)ncc2Cl)cc1`, the Potency is 8.26 µM (active). As to `CCCN1C(=O)CN(C2CCCCCC2)C(=O)C1c1ccc(OCC)c(OC)c1` (configuration not stated), the “activity, negative = inhibition” value is 6.25%.

Turning to `O=C(Cn1cc(S(=O)(=O)Cc2cccc(Cl)c2)c2ccccc21)Nc1ccccc1C(F)(F)F`, the “activity, negative = inhibition” value was -19.7%.

On to `CCOC(=O)c1cc(-c2ccc(C)cc2)n(CC(=O)Nc2ccccc2F)c1C`, for which the Potency was 14.7 µM (active).

`CC(=O)N1CCOc2cc(S(=O)(=O)Nc3c(C)cccc3C(C)C)c(Cl)cc21`: the “activity, negative = inhibition” value was -13%.

On to `CSc1ccc(CCNC(=O)C(C)n2nc(C)c3sc4ccccc4c3c2=O)cc1` (configuration not stated), for which the Potency was 1.17 µM (active). Still for that read-out and setting: to `CCOc1ccc(S(=O)(=O)N(C(=O)c2ccncc2)c2ccc3oc(C)c(C(=O)OC)c3c2)cc1` belongs 3.29 µM (active); to `COc1ccccc1Nc1c2c(nc3ccc(NC(=O)c4ccc(N(C)C)cc4)cc13)CCCC2`, 2.07 µM (active). Turning to `O=C1Nc2ccccc2Oc2cc(Oc3ccccc3)ccc21`, the “activity, negative = inhibition” value was -19.3%. Same read-out and setting: to `Cc1ccccc1Cn1cc(NC(=O)c2cc(-c3ccc(Cl)cc3)on2)cn1` belongs -3.51%. As to `O=C1c2[nH]nc(-c3ccccc3O)c2C(c2ccc(Cl)cc2)N1CCc1ccccc1` (configuration not stated), the “activity, negative = inhibition” value is -15.5%. The same measure, in the same setting: to `COC(=O)c1ccc(C2C=C(c3ccc(Cl)cc3)Nc3nc4ccccc4n32)cc1` (configuration not stated) belongs 0%; to `CCOc1ccc(OCC)c(NS(=O)(=O)c2ccc(-c3coc(C)n3)cc2)c1`, -11.1%; to `COC(=O)c1c(C)oc2ccc(N(C(=O)c3ccncc3)S(=O)(=O)c3cc(C)ccc3C)cc12`, -26.3%. The same measure, in the same setting: as for `COc1ccc(C2c3c(-c4ccccc4O)n[nH]c3C(=O)N2CCc2ccccc2)cc1` (configuration not stated), the figure is -21.4%; as for `CC(C)CC(=O)Nc1cc(-c2ccccc2F)nn1-c1ccccc1`, 18%; as for `COc1ccccc1Nc1nn2c(=O)c3ccc(C(=O)NCCC4=CCCCC4)cc3nc2s1`, -95.7%. Take `COc1cccc(-c2noc(CCCC(=O)NCc3ccco3)n2)c1`: the “activity, negative = inhibition” value was -11.3%. Still for that read-out and setting: as for `CCCN1C(=O)c2[nH]nc(-c3ccccc3O)c2C1c1cccc(OCc2ccccc2)c1` (configuration not stated), the figure is -14.6%; as for `COc1ccc(-c2nn(C)c3sc(C(=O)Nc4cccc(F)c4)cc23)cc1OC`, 0%. Same read-out and setting: to `Cc1cn2c(=O)cc(COC(=O)c3ccc(NC(=O)COc4ccccc4C)cc3)nc2s1` belongs 0%; to `O=C(NCCCc1nc2ccccc2n1Cc1ccccc1F)c1ccco1`, -18.6%.

`COc1cccc(-n2ccnc2SCC(=O)Nc2nc3ccc(C)cc3s2)c1`: the “activity, negative = inhibition” value was -25%. As to `CCOc1ccc(NC(=O)c2nc(S(=O)(=O)Cc3ccccc3F)ncc2Cl)cc1`, the Potency is 3.69 µM (active).

With `Cc1ccc(C(=O)c2cn(CC(=O)NCc3ccccc3Cl)c3nc(C)ccc3c2=O)cc1`, the “activity, negative = inhibition” value is 1.08%. Still for that read-out and setting: to `COc1cc(-c2nc(-c3ccccc3)c(-c3ccc(Br)cc3)[nH]2)cc(OC)c1O` belongs -20.2%; to `O=C(Cn1cc(SCc2ccc(Cl)cc2)c2ccccc21)N1CCCC1`, -8.71%; to `CC1CCn2c(nc3cc(C(=O)NCc4ccccc4)ccc32)C1` (configuration not stated), 4.17%. On the same count and under the same terms, to `NC(=O)CSc1nc2ccc(NC(=O)COc3ccccc3Cl)cc2s1` belongs -53.5%. The same measure, in the same setting: as for `Cc1ccc(S(=O)(=O)C2(C(=O)Nc3ccc(C(C)C)cc3)CC2)cc1`, the figure is 23.2%; as for `O=C(Nc1ccc(Cl)c(C(F)(F)F)c1)c1ccc2c(c1)CCN2S(=O)(=O)c1ccccc1`, -10.2%. With `COc1ccc(NC(=O)CSCc2cnn(-c3ccccc3)c2-n2cccc2)cc1`, the “activity, negative = inhibition” value was -17.9%. The same measure, in the same setting: to `CC(C)c1ccc(C2CC(=O)Nc3cc4c(cc32)OCCO4)cc1` (configuration not stated) belongs 28.6%; to `Cc1ccc(NC(=O)C(Cc2c[nH]c3ccccc23)NC(=O)OC(C)(C)C)c(C)c1` (configuration not stated), 30.2%; to `CCCCNC(=O)CSc1nc2n[nH]c(C)c2c(=N)n1-c1cccc(Cl)c1C`, 0%. On the same count and under the same terms, to `CCOc1cc(CNC(=O)c2ccc(C)c(NC(=O)c3nsc4ccccc34)c2)ccc1OC` belongs -1.04%; to `Cc1cccc(NC(=O)c2ccc(F)c(S(=O)(=O)NCc3ccc4c(c3)OCO4)c2)c1`, 6.25%. The same measure, in the same setting: as for `CCCN1C(=O)C(Cc2nc3ccccc3c(=O)n2CC)c2cc(Br)ccc21` (configuration not stated), the figure is -26%. In the case of `CCN1CCN(c2cc(C)c3cc(NC(=O)c4cc(Cl)ccc4OC)ccc3n2)CC1`, the Potency is 2.93 µM (active). Take `CCC(C)NC(=O)c1cc(Sc2cccc(Cl)c2)nc2ccccc12` (configuration not stated): the “activity, negative = inhibition” value was 6.25%.
